Screening results (PubChem)
An excerpt weighted towards active compounds, which were near 3.2% of everything screened.
A3A deaminase = inhibitors of human APOBEC3A DNA deaminase | AID 493011 | 330,000 compounds, 0.41% hits | inhibition, % at 20 µM | recombinant A3A, FAM/TAMRA ssDNA deamination fluorescence | P31941;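 active means at least 40% inhibition at 20 µM here, with at most 30% in a related deaminase screen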;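 further: plate controls were A3A with DMSO for no effect and wells lacking A3A enzyme for full effect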
Target sequence (P31941 whole entry, looked up): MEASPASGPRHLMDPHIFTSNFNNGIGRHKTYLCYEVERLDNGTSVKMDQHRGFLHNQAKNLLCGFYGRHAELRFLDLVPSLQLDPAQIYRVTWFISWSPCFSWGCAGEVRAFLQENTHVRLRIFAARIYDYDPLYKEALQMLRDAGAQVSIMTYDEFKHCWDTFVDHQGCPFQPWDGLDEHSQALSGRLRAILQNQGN
AHR act = human AHR activation; activation, % at 5 µM; 320,000 compounds, 2.5% hits; AHR-responsive luciferase reporter cells, luminescence; in the data active means activation above about 47%;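 further: 0% = vehicle wells and 100% = reference agonist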
APOBEC3G inh = inhibitors of human APOBEC3G DNA deaminase | AID 493012 | 330,000 compounds, 0.28% hits | inhibition, % at 20 µM | Q9HC16 | recombinant A3G, ssDNA deamination FAM/TAMRA fluorescence;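 active means inhibition of at least 40% at 20 µM, with no more than 30% in the related APOBEC3A deaminase screen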;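 further: plate controls were DMSO wells with A3G for no effect and wells lacking A3G enzyme for full effect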
Target sequence (Q9HC16 whole entry, looked up): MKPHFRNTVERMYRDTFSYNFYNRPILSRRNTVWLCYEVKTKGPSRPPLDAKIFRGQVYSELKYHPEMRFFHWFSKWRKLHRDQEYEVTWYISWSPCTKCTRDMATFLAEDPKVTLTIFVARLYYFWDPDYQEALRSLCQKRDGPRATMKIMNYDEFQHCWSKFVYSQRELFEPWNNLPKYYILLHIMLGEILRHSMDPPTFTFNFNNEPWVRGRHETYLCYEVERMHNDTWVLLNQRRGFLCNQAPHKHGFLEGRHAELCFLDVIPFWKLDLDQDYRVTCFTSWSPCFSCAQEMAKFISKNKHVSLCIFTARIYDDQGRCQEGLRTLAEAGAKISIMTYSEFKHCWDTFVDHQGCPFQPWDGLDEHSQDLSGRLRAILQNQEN
NTR1 agonist = agonists of human neurotensin receptor NTR1 | 330,000 compounds, 0.17% hits | AID 493036 | NTR1-U2OS beta-arrestin-GFP spot imaging, agonist mode | P30989 | activation, % at 20 µM;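 active means activation at or above 40% of the spot to cytoplasm intensity ratio, with at least 20 cells analyzed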;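 further: 0% = DMSO without peptide and 100% = 100 nM NTR1 peptide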
AHR act confirm = human AHR activation, confirmation | shares compounds with AHR act | human cells, AHR-responsive luciferase reporter, luminescence | activation, % at 9 µM | 2,300 compounds, 87% hits; in the data active means activation above about 49%;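 further: HepG2 hepatoma cells carrying a DRE-driven firefly luciferase reporter; 0% = vehicle wells and 100% = reference agonist wells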
PXR act counter = activates human PXR in AHR activator counter-screen; shares compounds with AHR act; 2,300 compounds, 88% hits; activation, % at 11.6 µM; cell-based PXR reporter, luciferase luminescence; in the data active means activation above about 11%;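 further: human hepatoma DPX-2 cells expressing full-length human PXR; 0% = DMSO and 100% = reference agonist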
Numbers without * were called inactive.

What do the screens show for `C=C1/C=C(\C)[C@](C)(O)C[C@H](O)CC(=O)[C@H](O)[C@@H](O)[C@H](C)C[C@H](C)OC(=O)/C(C)=C/CC/C=C/[C@@H]2O[C@H]2C[C@H](C)C1`?
A3A deaminase: 2.5; AHR act: -0.9; APOBEC3G inh: 13.5; NTR1 agonist: 2.6

Results for COc1ccc(-c2cc(C(=O)N3CCN(S(=O)(=O)c4ccc(C)cc4)CC3)[nH]n2)cc1 ?
A3A deaminase: -2.6; AHR act: 111.3*; APOBEC3G inh: -8.0; NTR1 agonist: 0.6; AHR act confirm: 2.5; PXR act counter: 13.4*

How did CCc1noc(C)c1C(=O)Nc1nc(-c2ccc(F)cc2)c(C)s1 do in these assays?
A3A deaminase: 3.8; AHR act: 94.8*; APOBEC3G inh: -3.9; NTR1 agonist: 0.5; AHR act confirm: 84.6*; PXR act counter: 27.6*

Results for O=C(NC(=S)Nc1ccc(Cl)cn1)c1cc([N+](=O)[O-])ccc1N1CCOCC1 ?
A3A deaminase: -2.2; AHR act: -5.2; APOBEC3G inh: -2.4; NTR1 agonist: 0.8

What do the screens show for `Cc1c2ccccc2nc2c(F)c(N(C)C)c(F)c(F)c12`?
A3A deaminase: -3.8; AHR act: 121.9*; APOBEC3G inh: -6.4; NTR1 agonist: -2.4; AHR act confirm: 13.7; PXR act counter: 45.6*

How did O=C(O)C1C(=O)NCC1c1ccccc1 (configuration not stated) do in these assays?
A3A deaminase: -0.7; AHR act: -0.2; APOBEC3G inh: -2.1; NTR1 agonist: -0.3

How did COc1ccc(OCC(=O)Nc2ccc3c(c2)OCO3)cc1 do in these assays?
A3A deaminase: -1.0; AHR act: 2.7; APOBEC3G inh: -8.5; NTR1 agonist: 1.1

How did C=CCc1cccc(/C=N/NC(=O)CNc2ccccc2)c1O do in these assays?
A3A deaminase: -13.8; AHR act: 89.7*; APOBEC3G inh: 3.2; NTR1 agonist: 1.5; AHR act confirm: 69.5*; PXR act counter: 46.6*

Results for CCOc1ccccc1CNn1cnnc1 ?
A3A deaminase: -2.6; AHR act: -1.8; APOBEC3G inh: -4.7; NTR1 agonist: 0.5

Results for CC(C)c1ccc(S(=O)(=O)/N=C2\C=C(NS(=O)(=O)c3ccccc3)C(=O)c3ccccc32)cc1 ?
AHR act: 83.4*; AHR act confirm: 20.4; PXR act counter: 130.3*

How did S=c1[nH]nc(-c2cccs2)n1/N=C/c1c(Cl)cccc1Cl do in these assays?
A3A deaminase: 0.1; AHR act: 19.0; APOBEC3G inh: 30.2; NTR1 agonist: 4.7

How did CC(/C=N/Nc1nc2ccccc2[nH]1)=C\c1ccccc1 do in these assays?
A3A deaminase: 1.5; AHR act: 38.5; APOBEC3G inh: -2.9; NTR1 agonist: 3.9

What do the screens show for `N#Cc1ccsc1NC(=O)C1CCN(C(=O)c2ccc(Cl)cc2)CC1`?
A3A deaminase: 1.8; AHR act: 16.2; APOBEC3G inh: 2.5; NTR1 agonist: 0.3

How did C/C(=N\NC(=O)c1cccc([N+](=O)[O-])c1)c1cccs1 do in these assays?
A3A deaminase: 1.6; AHR act: 80.9*; APOBEC3G inh: 0.0; NTR1 agonist: -0.2; AHR act confirm: 78.9*; PXR act counter: 30.7*

How did COCc1cc(=O)n2[nH]c(-c3cccc(Br)c3)cc2n1 do in these assays?
A3A deaminase: -4.4; AHR act: 119.5*; APOBEC3G inh: -5.4; NTR1 agonist: -0.7; AHR act confirm: 115.0*; PXR act counter: 12.8*

Results for Nc1cc2c3c(cccc3c1)C(=O)N(CCN1CCCC1)C2=O ?
AHR act: 142.5*; AHR act confirm: 201.4*

Results for CCc1nc2oc3ccccc3c(=O)c2c(=O)n1-c1ccccc1 ?
A3A deaminase: -14.1; AHR act: 98.9*; APOBEC3G inh: -4.7; NTR1 agonist: 1.3; AHR act confirm: 117.9*; PXR act counter: 23.5*

Results for O=C(Nc1ccc(N2CCN(Cc3ccccc3F)CC2)cc1)c1ccccc1[N+](=O)[O-] ?
A3A deaminase: -0.4; AHR act: 0.2; APOBEC3G inh: -3.5; NTR1 agonist: 1.5

How did Cc1nc(N)sc1C(=O)Nc1ccccc1 do in these assays?
A3A deaminase: -4.4; AHR act: 105.1*; APOBEC3G inh: -5.7; NTR1 agonist: 0.2; AHR act confirm: 45.6; PXR act counter: 22.9*

How did COc1cc(/C=N/Nc2nc3ccccc3[nH]2)cc(OC)c1O do in these assays?
A3A deaminase: -0.5; AHR act: 81.4*; APOBEC3G inh: 1.0; NTR1 agonist: 0.2; AHR act confirm: 16.8; PXR act counter: 6.3

What do the screens show for `Fc1ccc2nc3[nH]c4ccccc4c3nc2c1`?
A3A deaminase: -4.3; AHR act: 133.8*; APOBEC3G inh: -4.6; NTR1 agonist: -2.9; AHR act confirm: 189.2*; PXR act counter: 21.1*

What do the screens show for `NC(=S)N/N=C/c1ccc(-c2ccc([N+](=O)[O-])cc2)o1`?
A3A deaminase: -2.6; AHR act: 91.5*; APOBEC3G inh: 8.8; NTR1 agonist: 1.7; AHR act confirm: 118.3*; PXR act counter: 14.2*

What do the screens show for `COc1ccccc1NC(=O)c1ccc(CSc2ccccc2)o1`?
A3A deaminase: -2.0; AHR act: 12.5; APOBEC3G inh: -4.0; NTR1 agonist: 1.4

Results for Cc1cc(Br)ccc1NC(=O)CNC(=O)c1ccc(-n2cncn2)c([N+](=O)[O-])c1 ?
A3A deaminase: -2.9; AHR act: 5.0; APOBEC3G inh: -9.7; NTR1 agonist: 0.0

How did COc1ccc(NC(=O)Nc2ccc3c(c2)CCC3)cc1 do in these assays?
A3A deaminase: -1.6; AHR act: -3.1; APOBEC3G inh: -4.2; NTR1 agonist: 1.0

Results for COc1cc2ccccc2cc1C(=O)Nc1ccccc1N1CCCC1 ?
A3A deaminase: -3.0; AHR act: 19.3; APOBEC3G inh: -9.5; NTR1 agonist: 5.8

What do the screens show for `CN1N=C2c3ccccc3CCC2C1c1ccc(C(F)(F)F)cc1` (configuration not stated)?
A3A deaminase: -1.2; AHR act: 21.2; APOBEC3G inh: -3.9; NTR1 agonist: -0.3

Results for COc1ccc(Br)cc1C(=O)Nc1cc(C)cc(C)c1 ?
A3A deaminase: 1.8; AHR act: 113.4*; APOBEC3G inh: 1.5; NTR1 agonist: 0.0; AHR act confirm: 100.3*; PXR act counter: 18.2*

How did CC(=O)c1c(C)[nH]c2ccccc2c1=O do in these assays?
A3A deaminase: 2.4; AHR act: 0.9; APOBEC3G inh: 6.0; NTR1 agonist: -2.2

What do the screens show for `NS(=O)(=O)c1ccc(NS(=O)(=O)c2ccc(NC(=O)C3CC3)cc2)cc1`?
A3A deaminase: -4.9; AHR act: 0.3; APOBEC3G inh: -5.7; NTR1 agonist: -0.3

What do the screens show for `CCOc1ccc(-n2c(SCC(=O)Nc3cc(OC)c([N+](=O)[O-])cc3C)nc3ccccc32)cc1`?
A3A deaminase: -2.4; AHR act: 4.9; APOBEC3G inh: -6.5; NTR1 agonist: 1.0
